We go through six compounds from ChEMBL document CHEMBL2218924, “A broad activity screen in support of a chemogenomic map for kinase signalling research and drug discovery” (Biochem J, 2013).

Assay [1] concerns the target Mast/stem cell growth factor receptor Kit (Homo sapiens) (UniProt P10721). Particulars: at 1 µM.
For assay [2] the target is unchanged. Particulars: at 10 µM.
The target in assay [3] is Proto-oncogene tyrosine-protein kinase Src (Homo sapiens) (UniProt P12931). Particulars: at 1 µM.
Proto-oncogene tyrosine-protein kinase Src (Homo sapiens), sequence (P12931 2-536 limits assumed): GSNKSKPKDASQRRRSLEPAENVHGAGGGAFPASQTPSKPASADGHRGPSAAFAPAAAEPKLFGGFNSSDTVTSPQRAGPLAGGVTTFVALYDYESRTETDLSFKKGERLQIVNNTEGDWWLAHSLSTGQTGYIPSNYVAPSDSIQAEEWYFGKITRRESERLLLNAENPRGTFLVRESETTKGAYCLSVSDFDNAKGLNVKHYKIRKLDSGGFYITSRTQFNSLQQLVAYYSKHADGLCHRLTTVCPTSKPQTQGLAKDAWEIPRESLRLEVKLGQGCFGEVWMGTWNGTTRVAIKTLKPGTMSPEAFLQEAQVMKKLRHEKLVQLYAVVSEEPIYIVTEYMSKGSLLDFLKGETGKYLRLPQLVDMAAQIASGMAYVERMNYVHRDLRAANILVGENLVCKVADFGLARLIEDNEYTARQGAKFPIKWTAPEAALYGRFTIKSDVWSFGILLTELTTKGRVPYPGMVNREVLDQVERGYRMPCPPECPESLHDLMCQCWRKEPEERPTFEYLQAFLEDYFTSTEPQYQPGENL
Assay [4] has the same target. As to conditions: at 10 µM.
The target in assay [5] is Serine/threonine-protein kinase mTOR (Homo sapiens) (UniProt P42345). Particulars: at 1 µM.
The target is the same in assay [6]. As to conditions: at 10 µM.
Assay [7] has the same target. As to conditions: at 1 µM. The source holds these as a separate data set.
For assay [8] the target is unchanged. As to conditions: at 10 µM. The source holds these as a separate data set.
Assay [9] addresses Ribosomal protein S6 kinase beta-1 (Homo sapiens) (UniProt P23443). Particulars: at 1 µM.
Assay [10] shares this target. Particulars: at 10 µM.
Assay [11] deals with Serine/threonine-protein kinase Nek6 (Homo sapiens) (UniProt Q9HC98). Particulars: at 1 µM.
Serine/threonine-protein kinase Nek6 (Homo sapiens), sequence (Q9HC98 whole entry): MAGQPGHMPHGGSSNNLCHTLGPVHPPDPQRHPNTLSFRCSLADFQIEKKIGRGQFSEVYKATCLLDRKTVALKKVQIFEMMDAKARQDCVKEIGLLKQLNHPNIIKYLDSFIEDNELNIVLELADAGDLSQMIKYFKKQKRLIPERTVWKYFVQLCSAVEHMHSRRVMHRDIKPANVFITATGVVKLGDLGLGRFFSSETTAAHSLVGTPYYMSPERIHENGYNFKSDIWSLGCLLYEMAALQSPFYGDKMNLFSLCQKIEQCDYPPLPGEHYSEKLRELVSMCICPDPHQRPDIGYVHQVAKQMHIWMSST
For assay [12] the target is unchanged. Particulars: at 10 µM.
Assay [13] addresses Serine/threonine-protein kinase Nek7 (Homo sapiens) (UniProt Q8TDX7). Particulars: at 1 µM.
The target is the same in assay [14]. Particulars: at 10 µM.
The target in assay [15] is T1, Serine/threonine-protein kinase NLK (Homo sapiens) (UniProt Q9UBE8).
T1 sequence (whole entry): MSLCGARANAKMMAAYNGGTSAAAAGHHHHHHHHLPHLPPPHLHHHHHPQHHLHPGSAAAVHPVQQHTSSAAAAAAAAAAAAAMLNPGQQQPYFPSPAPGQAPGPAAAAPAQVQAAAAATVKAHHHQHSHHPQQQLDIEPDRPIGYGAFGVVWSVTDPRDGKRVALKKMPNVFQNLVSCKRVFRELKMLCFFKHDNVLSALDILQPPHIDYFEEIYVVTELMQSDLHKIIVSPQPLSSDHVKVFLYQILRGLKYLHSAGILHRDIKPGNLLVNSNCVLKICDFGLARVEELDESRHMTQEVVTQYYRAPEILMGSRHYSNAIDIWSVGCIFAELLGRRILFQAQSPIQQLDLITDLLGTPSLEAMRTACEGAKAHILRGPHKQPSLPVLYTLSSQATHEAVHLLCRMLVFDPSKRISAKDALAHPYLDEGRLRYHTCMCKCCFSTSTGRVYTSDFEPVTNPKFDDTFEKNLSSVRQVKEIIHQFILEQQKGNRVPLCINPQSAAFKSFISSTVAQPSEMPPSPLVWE
Particulars: at 1 µM.

Assay [16] deals with T1, Serine/threonine-protein kinase NLK (Homo sapiens). Particulars: at 10 µM.
Assay [17] addresses Serine/threonine-protein kinase PAK 2 (Homo sapiens) (UniProt Q13177). As to conditions: at 1 µM.
The target is the same in assay [18]. As to conditions: at 10 µM.
Assay [19] concerns the target T2, Eukaryotic elongation factor 2 kinase (Homo sapiens) (UniProt O00418).
T2 sequence (whole entry): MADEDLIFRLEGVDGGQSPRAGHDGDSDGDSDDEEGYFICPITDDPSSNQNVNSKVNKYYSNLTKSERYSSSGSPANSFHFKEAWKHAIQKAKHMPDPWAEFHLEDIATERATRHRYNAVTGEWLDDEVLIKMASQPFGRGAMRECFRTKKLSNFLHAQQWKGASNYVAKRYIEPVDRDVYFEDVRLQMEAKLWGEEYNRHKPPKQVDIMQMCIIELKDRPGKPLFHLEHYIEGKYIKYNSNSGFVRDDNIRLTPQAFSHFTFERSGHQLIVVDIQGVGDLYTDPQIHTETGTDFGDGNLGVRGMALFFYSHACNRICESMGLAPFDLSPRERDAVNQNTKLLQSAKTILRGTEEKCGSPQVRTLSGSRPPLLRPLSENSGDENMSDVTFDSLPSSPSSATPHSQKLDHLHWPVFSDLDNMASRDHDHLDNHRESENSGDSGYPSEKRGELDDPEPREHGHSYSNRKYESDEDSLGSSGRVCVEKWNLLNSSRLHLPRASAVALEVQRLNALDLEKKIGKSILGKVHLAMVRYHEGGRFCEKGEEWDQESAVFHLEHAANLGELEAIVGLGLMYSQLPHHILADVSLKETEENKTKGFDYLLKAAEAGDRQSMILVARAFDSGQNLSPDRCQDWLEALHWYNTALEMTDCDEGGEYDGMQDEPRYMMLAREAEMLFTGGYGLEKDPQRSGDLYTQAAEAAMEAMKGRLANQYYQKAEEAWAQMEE
Particulars: at 10 µM.

Mast/stem cell growth factor receptor Kit (Homo sapiens), sequence (P10721 whole entry): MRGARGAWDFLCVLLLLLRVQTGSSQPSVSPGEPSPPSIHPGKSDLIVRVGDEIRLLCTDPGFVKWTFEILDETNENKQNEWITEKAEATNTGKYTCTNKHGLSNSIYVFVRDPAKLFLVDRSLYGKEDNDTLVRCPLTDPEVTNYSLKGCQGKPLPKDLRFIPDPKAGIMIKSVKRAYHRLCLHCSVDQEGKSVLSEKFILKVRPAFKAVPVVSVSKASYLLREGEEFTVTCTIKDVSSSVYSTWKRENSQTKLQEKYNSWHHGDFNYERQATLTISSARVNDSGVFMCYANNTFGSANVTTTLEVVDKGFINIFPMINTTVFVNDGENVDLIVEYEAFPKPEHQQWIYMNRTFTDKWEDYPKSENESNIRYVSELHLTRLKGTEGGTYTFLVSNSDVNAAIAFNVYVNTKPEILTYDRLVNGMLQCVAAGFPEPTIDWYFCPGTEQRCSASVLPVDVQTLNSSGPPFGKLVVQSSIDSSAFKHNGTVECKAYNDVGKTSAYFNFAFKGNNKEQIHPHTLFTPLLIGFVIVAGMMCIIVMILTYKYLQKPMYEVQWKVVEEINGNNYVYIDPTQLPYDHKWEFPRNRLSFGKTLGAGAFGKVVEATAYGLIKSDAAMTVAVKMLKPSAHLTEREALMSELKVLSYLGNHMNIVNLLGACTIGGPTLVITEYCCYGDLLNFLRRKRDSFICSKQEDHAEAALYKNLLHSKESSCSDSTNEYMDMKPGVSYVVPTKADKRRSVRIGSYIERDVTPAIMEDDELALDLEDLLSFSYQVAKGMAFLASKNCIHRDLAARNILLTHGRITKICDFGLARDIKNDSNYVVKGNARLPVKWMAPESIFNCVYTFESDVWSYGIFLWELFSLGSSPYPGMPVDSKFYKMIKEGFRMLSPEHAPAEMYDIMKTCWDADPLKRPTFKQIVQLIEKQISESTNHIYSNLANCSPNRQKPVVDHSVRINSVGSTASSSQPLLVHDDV
Serine/threonine-protein kinase Nek7 (Homo sapiens), sequence (Q8TDX7 whole entry, looked up): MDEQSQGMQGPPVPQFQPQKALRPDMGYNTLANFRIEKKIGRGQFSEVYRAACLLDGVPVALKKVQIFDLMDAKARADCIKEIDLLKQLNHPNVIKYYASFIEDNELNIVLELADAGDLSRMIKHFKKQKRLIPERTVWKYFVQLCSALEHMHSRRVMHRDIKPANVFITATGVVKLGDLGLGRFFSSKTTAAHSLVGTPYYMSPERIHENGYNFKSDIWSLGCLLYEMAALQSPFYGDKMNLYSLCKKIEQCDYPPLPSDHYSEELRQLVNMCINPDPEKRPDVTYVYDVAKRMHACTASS
Ribosomal protein S6 kinase beta-1 (Homo sapiens), sequence (P23443 whole entry, looked up): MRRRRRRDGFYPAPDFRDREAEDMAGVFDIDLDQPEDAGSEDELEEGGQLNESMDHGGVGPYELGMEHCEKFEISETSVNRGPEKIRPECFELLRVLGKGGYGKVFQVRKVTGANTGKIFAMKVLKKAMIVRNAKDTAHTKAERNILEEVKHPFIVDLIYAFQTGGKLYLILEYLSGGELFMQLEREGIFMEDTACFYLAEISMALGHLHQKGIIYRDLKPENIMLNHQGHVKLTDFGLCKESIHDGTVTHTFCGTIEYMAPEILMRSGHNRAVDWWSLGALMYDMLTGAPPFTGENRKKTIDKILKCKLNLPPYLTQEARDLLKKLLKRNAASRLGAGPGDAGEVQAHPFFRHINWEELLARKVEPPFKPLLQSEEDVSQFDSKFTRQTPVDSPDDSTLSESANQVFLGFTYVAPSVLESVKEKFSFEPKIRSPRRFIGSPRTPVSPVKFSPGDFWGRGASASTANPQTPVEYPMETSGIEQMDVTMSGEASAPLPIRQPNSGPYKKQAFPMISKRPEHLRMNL
Serine/threonine-protein kinase PAK 2 (Homo sapiens), sequence (Q13177 whole entry): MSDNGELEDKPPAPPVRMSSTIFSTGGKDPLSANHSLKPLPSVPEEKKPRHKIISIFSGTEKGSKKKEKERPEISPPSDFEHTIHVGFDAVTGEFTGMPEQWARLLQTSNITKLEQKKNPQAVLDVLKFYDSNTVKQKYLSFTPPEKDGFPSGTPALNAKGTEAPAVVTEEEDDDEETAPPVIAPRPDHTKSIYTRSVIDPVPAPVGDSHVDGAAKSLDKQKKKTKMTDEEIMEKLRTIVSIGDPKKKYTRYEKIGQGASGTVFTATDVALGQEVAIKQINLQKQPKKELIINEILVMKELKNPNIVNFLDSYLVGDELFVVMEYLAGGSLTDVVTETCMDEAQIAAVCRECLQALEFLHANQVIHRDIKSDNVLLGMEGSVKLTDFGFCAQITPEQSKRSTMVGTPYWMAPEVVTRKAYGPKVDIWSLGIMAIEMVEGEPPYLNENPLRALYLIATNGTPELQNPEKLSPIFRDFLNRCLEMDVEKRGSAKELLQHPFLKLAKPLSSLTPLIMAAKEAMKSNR

The residual activity is the signal under treatment as a percentage of the control signal. On to `CO[C@H]1C[C@@H]2CC[C@@H](C)[C@@](O)(O2)C(=O)C(=O)N2CCCC[C@H]2C(=O)O[C@H]([C@H](C)C[C@@H]2CC[C@@H](O)[C@H](OC)C2)CC(=O)[C@H](C)/C=C(\C)[C@@H](O)[C@@H](OC)C(=O)[C@H](C)C[C@H](C)/C=C/C=C/C=C/1C`, for which the residual activity in assay [1] amounted to 110%; in assay [2] it was 101%; in assay [3], 89%; in assay [4] it was 95%; in assay [5], 57%; in [6], 51%. The residual activity in [7] is -17%; in assay [8], 4%; in assay [9] it was 92%; in assay [10] it was 147%; in assay [11], 97% (inactive); in assay [12], 118%. In addition, the residual activity in assay [13] is 97% (inactive); in [14] it was 115% (inactive); in assay [15], 101%; in assay [16], 91%; in assay [17], 101%; in assay [18] it was 95%.
With `CO[C@H]1[C@@H](OC)C[C@H](C)[C@@H](OC)C2=CC(=O)C=C(NC(=O)/C(C)=C/C=C/[C@H](OC)[C@@H](OC(N)=O)/C(C)=C/[C@@H]1C)C2=O`, the residual activity was 104% in [1]; 98% in assay [2]; 101% in assay [3]; 92% in [4]; 95% in [5]; 103% in assay [6]. For the same compound, the residual activity is 77% in assay [7]; 89% in [8]; 75% in [9]; 43% in [10]; 103% (inactive) in [11]; 112% in assay [12]. The residual activity in assay [13] was 89% (inactive); in assay [14] it was 76% (inactive); in [15] it was 110%; in assay [16], 83%; in [17], 108%; in [18], 83%.
Take `Cn1cc(/C=C2\C(=O)Nc3ccc(S(N)(=O)=O)cc32)c2ccccc21`: the residual activity in assay [1] was found to be 69%; in assay [2], 17%; in assay [3], 49%; in assay [4], 25%; in [5], 106%; in assay [6] it was 99%. The residual activity in [7] is 104%; in assay [8], 102%; in [9] it was 29%; in assay [10], 11%; in assay [11] it was 100% (inactive); in assay [12], 112%. Also, the residual activity was 103% (inactive) in assay [13]; 89% (inactive) in [14]; 104% in assay [15]; 84% in assay [16]; 124% in assay [17]; 91% in assay [18].
For the compound `Oc1c2ccccc2c2c3c(cccc13)N=N2`, the residual activity in [1] worked out at 91%; in assay [2] it was 30%; in assay [3], 89%; in assay [4] it was 64%; in [19], 92%; in assay [5], 104%. In addition, the residual activity in assay [6] is 77%; in [8], 84%; in assay [9] it was 55%; in assay [10] it was 14%; in assay [11] it was 107% (inactive); in [12], 101%. Besides, the residual activity in [13] was 99% (inactive); in assay [14], 89% (inactive); in [15], 78%; in assay [16], 71%; in [17], 96%; in [18] it was 86%.
`CN(C)c1ccc(/C=C2\C(=O)Nc3ccccc32)cc1`: the residual activity in assay [1] came out at 24%; in assay [2] it was 4%; in assay [3], 87%; in assay [4], 85%; in [5] it was 78%; in assay [6] it was 101%. Further, the residual activity in assay [7] was 78%; in [8] it was 89%; in assay [9], 69%; in assay [10], 29%; in assay [11] it was 108% (inactive); in assay [12] it was 107%. For the same compound, the residual activity was 118% (inactive) in assay [13]; 116% (inactive) in assay [14]; 110% in assay [15]; 88% in assay [16]; 96% in assay [17]; 100% in assay [18].
For `Oc1n[nH]c2nnc(-c3c(-c4ccccc4)nn4ccccc34)cc12`, the residual activity was found to be 94% in assay [1]; 104% in [2]; 95% in assay [3]; 87% in [4]; 97% in assay [5]; 76% in assay [6]. Besides, the residual activity is 102% in assay [7]; 76% in [8]; 106% in [9]; 96% in [10]; 103% (inactive) in [11]; 110% in assay [12]. In addition, the residual activity in [13] was 100% (inactive); in assay [14], 96% (inactive); in assay [15] it was 90%; in assay [16] it was 86%; in assay [17], 94%; in assay [18], 99%.
